Assay results from PubChem BioAssay AID1053133 (Broad Institute, 2014).
Where “and” joins values, the source holds several entries; their conditions need not be identical. Identical values can stand only once. Hit rate of the full screen: of about 89,000 compounds, about 10 (0.01%) were called active. Inconclusive results (about 10%) are left out. Rule as the data show it: active = activity change below about -37% (passing the limit was not always enough); inconclusive = no clear call, values can overlap the other calls; tested in A549 cells. These entries were drawn from the full list.

Assay: blocks a specific stage of Vaccinia orthopoxvirus infection, primary screen, cell-based, single point (AID 1053133)
Settings: Vaccinia-infected cells, mCherry/Venus stage reporter fluorescence, stronger effect = lower value, concentration not given here; activity change (Venus): measured here: Venus reporter, other viral stage

Row | SMILES | activity change (Venus) | activity change (mCherry)
1 | O=C(Nc1ccccc1)N1C[C@@H]2[C@H](c3ccccc31)[C@H](CO)N2C(=O)c1ccccn1 | 5.62% | 10.2% (inactive)
2 | Cc1ccc(S(=O)(=O)N(C)C[C@@H]2Oc3ccc(NS(=O)(=O)c4ccc(F)cc4)cc3CC(=O)N([C@@H](C)CO)C[C@H]2C)cc1 | -2.68% | 2.93% (inactive)
3 | COc1ccccc1NC(=O)N[C@H]1CC[C@H](CCn2cc(-c3cccnc3)nn2)O[C@@H]1CO | 7.22% | -4.31% (inactive)
4 | COc1ccc(-c2cn(CC[C@@H]3CC[C@@H](NC(=O)CCN4CCCCC4)[C@@H](CO)O3)nn2)cc1 | 11.2% | 5.57% (inactive)
5 | O=C(Cc1ccccn1)N[C@@H]1CC[C@H](CCn2cc(-c3ccc(F)cc3)nn2)O[C@@H]1CO | -0.00768% | 11% (inactive)
6 | Cc1ccc(S(=O)(=O)N[C@@H]2CC[C@@H](CCn3cc(C(C)C)nn3)O[C@H]2CO)cc1 | 2.74% | -0.697% (inactive)
7 | COc1ccc2c3c(n(C)c2c1)[C@H](CO)N(C(=O)c1ccc(F)cc1)CC31CCN(C(C)=O)CC1 | 7.75% | 25% (inactive)
8 | COC(=O)C[C@@H]1CC[C@@H]2[C@H](COc3ccc(NC(=O)Nc4cccc(F)c4)cc3C(=O)N2C)O1 | 6.13% | 6.13% (inactive)
9 | CCNC(=O)[C@@H]1[C@@H](CO)[C@@H]2Cn3c(ccc(C4=CCCCC4)c3=O)[C@@H]2N1Cc1ccccc1F | -3.86% | 2.73% (inactive)
10 | O=C(Nc1cc(F)ccc1F)N[C@H]1CC[C@H](CCn2cc(C3CCCC3)nn2)O[C@@H]1CO | -13.1% | -6.78% (inactive)
11 | C[C@H]1CN([C@@H](C)CO)C(=O)c2cc(C3=CCCC3)cnc2O[C@H]1CN(C)C(=O)Nc1ccc(F)cc1 | 6.92% | 7.38% (inactive)
12 | C[C@@H]1CN([C@@H](C)CO)C(=O)c2cc(NC(=O)C3CCCCC3)ccc2O[C@@H](C)CCCCO[C@H]1CN(C)C(=O)Nc1ccc2c(c1)OCO2 | 1.19% | 1.01% (inactive)
13 | CC(C)NC(=O)N1[C@H](C(=O)N2CCc3ccccc3C2)[C@@H](CO)[C@@H]2Cn3c(cccc3=O)[C@@H]21 | 7.39% | 13.3% (inactive)
14 | CCN1[C@@H]2Cn3c(ccc(C4=CCCCC4)c3=O)[C@H]1[C@@H](C(=O)N1CCCCC1)[C@@H]2CO | -4.76% | -0.187% (inactive)
15 | C[C@H]1CN([C@@H](C)CO)C(=O)c2cc(/C=C/c3ccccc3)cnc2O[C@@H]1CN(C)C(=O)NC1CCCCC1 | -19.2% | -26.2% (inactive)
16 | CS(=O)(=O)N1CC(=O)N2[C@@H](CO)[C@@H](c3ccc(C#CCC4CCCC4)cc3)[C@@H]2C1 | -6.84% | -14.6% (inactive)
17 | COc1ccc(CN2[C@@H](CO)[C@@H]3c4ccccc4N(C(=O)Nc4ccccc4)C[C@@H]32)cc1 | -11.3% | -12.7% (inactive)
18 | CCS(=O)(=O)Nc1ccc2c(c1)C(=O)N(C)[C@H]1CC[C@H](CC(=O)NCc3ccccc3F)O[C@H]1CO2 | 8.23% | -6.34% (inactive)
19 | O=C(C[C@H]1C=C[C@H](NC(=O)CC2CC2)[C@@H](CO)O1)NCc1ccccc1 | 4.6% | 4.83% (inactive)
20 | Cc1noc(C)c1NC(=O)N[C@@H]1CC[C@H](CCNC(=O)C2CCC2)O[C@@H]1CO | 3.06% | -10.7% (inactive)

Row | SMILES | activity change (Venus) | activity change (mCherry)
21 | CO[C@H]1CN(C)C(=O)c2ccc(NC(=O)C3CC3)cc2OC[C@@H](C)N(Cc2ccc(F)cc2)C[C@@H]1C | -14.9% | -29.4% (inactive)
22 | CC(=O)N1[C@@H]2Cn3c(ccc(C4=CCCC4)c3=O)[C@H]1[C@@H](C(=O)NC1CCC1)[C@@H]2CO | 2.6% | 11.3% (inactive)
23 | O=C(Cc1cccnc1)N1CC(=O)N2[C@H](CO)[C@H](c3ccc(C#CC4CCCC4)cc3)[C@@H]2C1 | -12.7% | -12.6% (inactive)
24 | O=C(N[C@@H]1CC[C@H](CCn2cc(-c3ccccn3)nn2)O[C@@H]1CO)c1ccccc1 | -0.983% | 0.892% (inactive)
25 | O=C(NC[C@H]1CC[C@H]2[C@H](CN2Cc2cccc(Cl)c2)O1)C1CC1 | 6.08% | 4.96% (inactive)
26 | CN(C)C(=O)c1cccc(-c2ccc3c(c2)[C@@H]2[C@@H](CCN2Cc2nccs2)[C@@H](CO)N3)c1 | -3.17% | -14.5% (inactive)
27 | O=C(C[C@@H]1CC[C@@H]2[C@H](COC[C@H](O)CN2Cc2ccc(F)cc2)O1)NCc1ccncn1 | 9.14% | 13.7% (inactive)
28 | CN1CCN(C(=O)C[C@H]2CC[C@H]3[C@@H](COC[C@H](O)CN3CC3CCCC3)O2)CC1 | -10.7% | -14.5% (inactive)
29 | CCCc1cn(CC[C@@H]2CC[C@@H](NC(=O)CCN3CCCCC3)[C@H](CO)O2)nn1 | 6.3% | 4.68% (inactive)
30 | COc1ccc(-c2cn(CC[C@H]3CC[C@@H](NC(=O)CCN4CCCCC4)[C@H](CO)O3)nn2)cc1 | 12% | 0.142% (inactive)
31 | N#C[C@@H]1[C@H](c2ccccc2-c2cccc(F)c2)[C@@H](CO)N1C(=O)CN1CCOCC1 | 4.69% | 12.6% (inactive)
32 | CO[C@H]1CN(C)C(=O)c2ccc(NC(=O)c3ccccc3F)cc2OC[C@H](C)N(C(=O)c2ccccc2F)C[C@H]1C | 2.58% | -1.92% (inactive)
33 | Cc1cc(C(=O)Nc2ccc3c(c2)C(=O)N(C)[C@@H]2CC[C@@H](CC(=O)NC4CCCC4)O[C@@H]2CO3)no1 | 8.29% | 8.19% (inactive)
34 | O=C(C[C@@H]1CC[C@@H]2[C@H](COC[C@H](O)CN2C(=O)Nc2cccc(Cl)c2)O1)NCCCN1CCOCC1 | 5.06% | 10% (inactive)
35 | CCC(=O)N1CCC2(CC1)CN(S(C)(=O)=O)[C@@H](CO)c1c2c2ccc(OC)cc2n1C | 7.75% | 14.3% (inactive)
36 | CC(C)CC#Cc1ccc2c(c1)O[C@H](CN(C)C(=O)Cc1cccnc1)[C@H](C)CN([C@@H](C)CO)S2(=O)=O | -21.5% | -32.3% (inactive)
37 | O=C(Cc1ccccn1)N[C@H]1CC[C@H](CCn2cc(-c3ccc(F)cc3)nn2)O[C@H]1CO | 1.48% | 5.56% (inactive)
38 | NCC[C@@H]1CC[C@@H](NC(=O)C2CCCC2)[C@H](CO)O1 | 0.29% | -7.04% (inactive)
39 | COc1ccc(NC(=O)Nc2ccc3c(c2)C(=O)N([C@@H](C)CO)C[C@H](C)[C@H](CN(C)S(=O)(=O)c2ccccc2)OCCCC[C@@H](C)O3)cc1 | -1.69% | -0.413% (inactive)
40 | C[C@@H]1CN([C@H](C)CO)C(=O)c2cc(-c3ccccc3)cnc2O[C@H]1CN(C)C(=O)NC1CCCC1 | -2.73% | 1.1% (inactive)

Row | SMILES | activity change (Venus) | activity change (mCherry)
41 | CCC(=O)N1CCC2(CC1)CN(Cc1cc(F)ccc1F)[C@@H](CO)c1c2c2ccc(OC)cc2n1C | -2.18% | 15.8% (inactive)
42 | O=C(C[C@H]1CC[C@@H]2[C@H](COC[C@H](O)CN2C(=O)c2ccc3c(c2)OCO3)O1)NC1CCC1 | 9.5% | 3.32% (inactive)
43 | O=C(Nc1ccccc1F)N[C@H]1CC[C@@H](CCNS(=O)(=O)c2ccc(F)cc2)O[C@@H]1CO | -12.7% | -16.7% (inactive)
44 | O=C(C[C@H]1C=C[C@H](NC(=O)Nc2cc(F)ccc2F)[C@H](CO)O1)Nc1ccccc1 | -0.0195% | -4.16% (inactive)
45 | COc1ccc2c3c(n(C)c2c1)[C@@H](CO)N(C(=O)c1ccc(F)cc1)CC31CN(C(=O)c2ccc(F)cc2)C1 | -9% | -10.3% (inactive)
46 | COc1cccc(-c2ccc(CC[C@H]3O[C@H]4CC[C@@H](CO)O[C@H]4C[C@@H]3NS(C)(=O)=O)cc2)c1 | -32% | -32.8% (inactive)
47 | O=C(C[C@@H]1CC[C@H]2[C@@H](COC[C@H](O)CN2Cc2ccc(F)cc2)O1)N1CCc2ccccc2C1 | -6.62% | -6.87% (inactive)
48 | CN(C)CC(=O)N1[C@H](CO)[C@@H](c2ccc(-c3cccc(C(=O)N(C)C)c3)cc2)[C@@H]1C#N | -1.53% | 8.67% (inactive)
49 | O=C(c1ccncc1)N1C[C@H]2[C@@H](c3ccccc31)[C@H](CO)N2C(=O)Nc1ccc(F)cc1 | 5.09% | 11% (inactive)
50 | COCC(=O)Nc1ccc2c(c1)C(=O)N(C)[C@@H]1CC[C@H](CC(=O)NCC3CC3)O[C@H]1CO2 | 3.16% | 15.4% (inactive)
51 | O=C(c1ccncc1)N1C[C@H]2[C@@H](c3ccccc31)[C@H](CO)N2C(=O)c1ccccn1 | 2.97% | 10.6% (inactive)
52 | COc1ccc2c3c([nH]c2c1)[C@@H](CO)N(Cc1ccccc1F)CC31CN(C(=O)C2CC2)C1 | 19.6% | 12.9% (inactive)
53 | CCCN(C)C[C@@H]1Oc2ncc(-c3cccc(C(=O)N(C)C)c3)cc2C(=O)N([C@H](C)CO)C[C@@H]1C | 1.46% | 23.1% (inactive)
54 | C[C@@H]1CN([C@@H](C)CO)S(=O)(=O)c2ccc(-c3ccc(F)cc3)cc2O[C@@H]1CN(C)CC1CC1 | -14.3% | -33.2% (inactive)
55 | Cn1cnc(S(=O)(=O)N2C[C@@H]3N[C@H](C2)C3c2ccc(/C=C/c3ccccc3)cc2)c1 (stereo partly drawn) | 2.7% and -14.5% | 7.98% (inactive) and -24.7% (inactive)
56 | C[C@H](CO)N1C[C@H](C)[C@@H](CN(C)C(=O)Cc2ccncc2)Oc2ncc(C3=CCCCC3)cc2C1=O | -16% | -18.8% (inactive)
57 | CCC(=O)N1CC2(C1)[C@H](c1ccccc1)[C@@H](CO)N2C(=O)c1ccccc1 | -1.49% | -4.89% (inactive)
58 | COc1ccc(-c2ccc3n(c2=O)C[C@@H]2[C@@H](CO)[C@H](C(=O)Nc4ccccc4)[C@H]3N2C)cc1 | 4.65% | -0.0885% (inactive)
59 | CO[C@H]1CN(C)C(=O)c2ccc(NC(=O)c3ccno3)cc2OC[C@@H](C)N(S(C)(=O)=O)C[C@H]1C | 16.7% | 24.5% (inactive)
